Screens: PubChem, National Center for Advancing Translational Sciences (NCATS)
Hits are enriched below; roughly 11% of the tested compounds scored in any of these assays.
L3MBTL1 inh: qHTS Assay for the Inhibitors of L3MBTL1 | AlphaScreen L3MBTL1–H3K9me1 peptide binding | Potency, µM (titrated, usually from 57.1 µM), for inactives: at the top dose activity, negative = inhibition, actives largely listed as inhibitors | Lethal(3)malignant brain tumor-like protein 1 (Homo sapiens), Q9Y468 | actives 0.66% (n = 230,000); also: potency is read from the fitted curve at half-maximal effect; % is scaled to controls: 0 for no effect and ±100 for the full control effect; nearly all actives have a fitted effect of over 60% in size
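AlphaScreen assay: L3MBTL1 (50 nM final) was preincubated 30 min at room temperature with biotinylated H3(1-15)K9me1 peptide (75 nM final), then 30 min with library compounds; streptavidin donor and nickel chelate acceptor beads (10 ug/mL final) added, 30 min dark.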
JMJD2A Tudor: qHTS Assay for Inhibitors of JMJD2A-Tudor Domain; Potency, µM (top dose mostly 114 µM), inactives show at the top dose activity change, negative = inhibition, hits mostly inhibitors; AID 504339, 2011; AlphaScreen JMJD2A-Tudor / H3K4me3 peptide binding; Lysine-specific demethylase 4A (Homo sapiens), O75164; actives 4.4% (n = 390,000); also: potency is read from the fitted curve at half-maximal effect; % is scaled to controls: 0 for no effect and ±100 for the full control effect; nearly all actives have a fitted effect of over 50% in size
BAZ2B inh: qHTS Assay for Inhibitors of BAZ2B. Bromodomain adjacent to zinc finger domain protein 2B (Homo sapiens), Q9UIF8. AlphaScreen BAZ2B-H3K14Ac peptide displacement. Potency, µM (titrated, usually from 114 µM), for inactives: at the highest dose activity change, negative = inhibition, actives largely listed as inhibitors. actives 4.4% (n = 360,000). AID 504333, 2011; also: potency is read from the fitted curve at half-maximal effect; % is scaled to controls: 0 for no effect and ±100 for the full control effect; nearly all actives have a fitted effect of over 60% in size
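Compounds, titrated to a top concentration of 110 uM, were incubated 30 min at room temperature with preformed BAZ2B/acetyl-K14 H3 peptide complex (50 nM each). Proximity signal was measured by AlphaScreen after 20 min with beads.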
G9a inh: qHTS Assay for Inhibitors of Histone Lysine Methyltransferase G9a. G9a H3K9 monomethylation, AlphaScreen, 2 h. Potency, µM (top dose mostly 102 µM), without a hit: at the top dose activity, negative = inhibition, actives largely listed as inhibitors. actives 8.8% (n = 350,000); also: potency is read from the fitted curve at half-maximal effect; % is scaled to controls: 0 for no effect and ±100 for the full control effect; nearly all actives have a fitted effect of over 75% in size
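Enzyme 20 nM + cpd, 15 min RT; add b-H3K9 pep 500 nM / SAM 20 uM; 2 h RT; anti-H3K9me1 Ab 0.5 ug/mL + SA donor / anti-rabbit acceptor beads 20 ug/mL each, 10 min; AlphaScreen read.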
HP1b binding inh: HTS for Inhibitors of HP1-beta Chromodomain Interactions with Methylated Histone Tails | Chromobox protein homolog 1 (Homo sapiens), P83916 | AlphaScreen HP1-beta / biotin-H3K9me3 peptide binding | Potency, µM (highest dose often 114 µM), inactives show at the top dose activity change, negative = inhibition, most hits filed as inhibitors | actives 0.56% (n = 390,000); also: potency is read from the fitted curve at half-maximal effect; nearly all actives have a fitted effect of over 70% in size
Target sequence (P83916 whole entry, looked up): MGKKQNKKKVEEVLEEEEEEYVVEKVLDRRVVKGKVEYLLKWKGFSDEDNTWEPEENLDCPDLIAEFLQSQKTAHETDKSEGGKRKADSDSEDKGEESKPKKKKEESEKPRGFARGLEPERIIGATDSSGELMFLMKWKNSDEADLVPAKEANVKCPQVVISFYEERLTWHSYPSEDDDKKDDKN
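HP1-beta protein (50 nM final) preincubated 30 min at room temperature with biotinylated H3(1-18)K9me3 peptide (50 nM) in PBS pH 7.4, 0.01% Tween-20, then compound added for 30 min. AlphaScreen streptavidin donor/nickel chelate acceptor beads (10 ug/mL final), 30 min dark, luminescence read.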
PI5P4Ka inh: qHTS for Inhibitors of phosphatidylinositol 5-phosphate 4-kinase (PI5P4K) | PI5P4Kalpha enzyme, ADP-Glo luminescence, 60 min; stronger effect = lower value | actives 1.2% (n = 330,000) | Phosphatidylinositol 5-phosphate 4-kinase type-2 alpha (Homo sapiens), P48426 | max response, % | AID 652105, 2013; active = max response of -50% or lower; inconclusive = between -30% and -50%; inactive = -30% or higher; also: value at the top dose of about 77 µM; % is scaled to controls: 0 for no effect and ±100 for the full control effect
Target sequence (P48426 whole entry, looked up): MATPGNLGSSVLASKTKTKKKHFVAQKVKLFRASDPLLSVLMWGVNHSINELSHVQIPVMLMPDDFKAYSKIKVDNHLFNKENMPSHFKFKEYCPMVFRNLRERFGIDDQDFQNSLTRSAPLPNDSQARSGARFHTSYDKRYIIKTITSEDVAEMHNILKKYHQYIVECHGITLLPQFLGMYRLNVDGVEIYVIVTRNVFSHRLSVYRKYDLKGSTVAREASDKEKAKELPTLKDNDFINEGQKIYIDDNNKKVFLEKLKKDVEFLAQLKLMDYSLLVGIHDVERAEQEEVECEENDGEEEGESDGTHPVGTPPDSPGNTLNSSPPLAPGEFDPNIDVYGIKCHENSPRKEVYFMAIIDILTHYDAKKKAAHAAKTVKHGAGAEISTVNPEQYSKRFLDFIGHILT
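Luminescence from ADP-Glo served as readout of PI5P4Kalpha activity in a qHTS format. Reaction: enzyme, substrate, compound, ATP at 5 microM final, 60 min at RT.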
An asterisk follows results filed as active; ? = inconclusive; nt = no result shown; [ ] = dose if it differs, or a comment. Unless noted, calls follow the shape of the dose curve; as a rule, active = well fitted inhibition curve with a large enough effect; inconclusive = small, poorly fitted or top-dose-only effect; inactive = no such curve, though single readings can be large or run the other way.

SMILES | L3MBTL1 inh | JMJD2A Tudor | BAZ2B inh | G9a inh | HP1b binding inh | PI5P4Ka inh
CCOC(=O)c1cc(-c2ccc(OC)c(S(=O)(=O)NC3CCCCC3)c2)on1 | nt | -24% | -5% | 2%[59 µM] | -11% | nt
C=CCNc1nc(C2(C)CC3(CC(C)(C)OC3=O)C(=O)O2)cs1 (centres undefined) | 0% | -13% | 1% | 40µM* | 18% | 0
Cc1cc(Cl)ccc1OCc1cc(=O)n2c3c(sc2n1)CCCC3 | nt | 5% | -3% | 2%[59 µM] | 51% | nt
O=C(NNS(=O)(=O)c1ccc2ccccc2c1)c1cccnc1 | -3% | 7.9µM* | 0% | -16%[59 µM] | 10% | -5
C=CCN1C=C/C(=C\C=C(C#N)C#N)c2ccccc21 | ? | 22µM* | 3.2µM* | ? | ? | -30
CC(C)c1ccc(NC(=O)C2CCN(C(=O)[C@@H]3Cc4ccccc4CN3)CC2)cc1 | nt | -21% | -22% | nt | 16% | 6
COc1ccc2c(c1)-c1nc(/N=C/c3c(O)ccc4ccccc34)sc1CC2 | -20% | 40µM* | ? | 1.6µM* | ? | -6
CC(=O)c1ccc(NC(=O)CCCCCn2nnc3ccccc3c2=O)cc1 | nt | 13% | 6% | 13% | 33% | -8
O=C(NCCN1CCCC1)c1ccc(Cn2c(=S)[nH]c3cc4c(cc3c2=O)OCO4)cc1 | -8% | 40µM* | -34% | ? | 20% | nt
Cc1cccc(NC(=O)[C@H](Cc2ccccc2)NC(=O)[C@@H]2Cc3ccccc3CN2)c1 | nt | -29% | ? | -8%[0.0925 µM] | 25% | -2
O=C(NCc1cccc(Br)c1)C1CCCCN1S(=O)(=O)c1ccc(F)cc1 (centres undefined) | nt | 16% | 11% | -6%[59 µM] | 50% | nt
CCOc1ccc(/C=C2\SC(=S)NC2=O)cc1OC | -13% | -31% | ? | 13µM* | -4% | -78*
COc1ccc2c(c1OC)C(=O)OC2Nc1nc(-c2ccc(-c3ccccc3)cc2)cs1 (centres undefined) | -12% | ? | ? | 40µM* | ? | 13
COc1cccc(CN2C(=O)N(c3ccc(C)cc3)C(=O)C2CC(=O)Nc2cc(OC)cc(OC)c2)c1 (centres undefined) | nt | -17% | -19% | ? | 30% | nt
C/C(=N\NC(=S)NC(C)C)c1ccc2c(c1)OCCO2 | -15% | ? | ? | ? | 50µM* | 2
CCCCCC(=O)Nc1cccc(C2=NOC3(C2)C[C@H](C(N)=O)N(C(=O)CC#N)C3)c1 (some centres undefined) | nt | nt | 56µM* | ? | nt | nt
Cc1ccc(CNC(=O)C2CCC(CNS(=O)(=O)c3ccc4c(c3)CCCC(=O)N4)CC2)cc1 (centres undefined) | nt | -15% | 0% | 9%[59 µM] | 11% | nt
CN1CCC(OC(c2ccccc2)c2ccc(Cl)cc2)C1 (centres undefined) | nt | -19% | nt | nt | 4%[57 µM] | -5
CCO/C(C)=C1\C(=O)N(CC)c2ccccc21 | -8% | -10% | -4% | 50µM* | 18% | -5
Cc1ccccc1NC(=O)CSc1nnc(-c2ccco2)n1N | -7% | -19% | 13% | 7.9µM* | ? | -6
Nc1nc(-c2ccccc2)cs1 | nt | -26% | -3% | ? | ? | nt
CCCCN(CC)CCCNC(=O)c1nn(-c2ccc(OC)cc2)c(=O)c2c1c1ccccc1n2C | nt | -21% | nt | 0%[59 µM] | 12% | nt
CCCCN(CCO)CCCC | -2% | 0% | -5% | 9%[0.501 µM] | 36% | 3
Cc1cccc(CSCCNC(=O)C2CCN(S(=O)(=O)Cc3ccccc3)CC2)c1 | nt | -30% | ? | ? | 9% | nt
CCN(CC)S(=O)(=O)c1cc([N+](=O)[O-])ccc1NNC(=O)Nc1ccc(Cl)c(Cl)c1 | nt | -35% | 32µM* | 7.9µM* | -3% | -4
SMILES | L3MBTL1 inh | JMJD2A Tudor | BAZ2B inh | G9a inh | HP1b binding inh | PI5P4Ka inh
NCCNC(=O)c1ccc(Cl)cn1 | nt | nt | nt | 14%[12.7 µM] | nt | nt
Cc1ccc(NC(=O)Cc2ccc(-n3c(C)nc4cccnc43)cc2)cc1C | nt | -10% | ? | -32%[59 µM] | 49% | nt
COc1ccc(OC)c(NC(=O)C2CCN(Cc3cnn(-c4ccccc4)c3-n3cccc3)CC2)c1 | nt | 50µM* | ? | 45µM* | ? | 2
O=C(NCCc1ccc(Cl)cc1)c1nnc(Cc2ccc(F)cc2)o1 | nt | -5% | 4% | -32%[59 µM] | 7% | nt
Cc1ccc(CN2C(=O)C(CC(C)C)Nc3ncnc(N4CCN(c5ccccn5)CC4)c32)cc1 (centres undefined) | -5% | 79µM* | ? | ? | 19% | -21
CN=c1sc(C(=O)Nc2cccc(Cl)c2)cc(=O)n1C | 2% | 45µM* | 8% | 9%[59 µM] | -5% | -62*
COc1ccccc1N1CCN(Cc2ccc(O)c3ncccc23)CC1 | nt | 13µM* | 4.5µM* | ? | -11% | nt
CC1CCCCN1C(=O)COC(=O)CSc1ccc(C(N)=O)cc1[N+](=O)[O-] (centres undefined) | nt | -2% | nt | nt | 45% | 7
O=c1cc2oc3cc(O)c(O)cc3c(-c3ccccc3[N+](=O)[O-])c-2cc1O | nt | 0.71µM* | 1.1µM* | 1.4µM* | 0.79µM* | -61*
COc1ccc(C(N)=S)c(OC)c1 | 3% | -12% | -4% | 8.9µM* | -12% | -8
Cc1cccc(CCNC(=O)C2CCC(CNS(=O)(=O)c3ccccc3)CC2)c1 (centres undefined) | nt | 3% | -13% | 6%[59 µM] | 25% | nt
COC(=O)c1cc(F)c(S(=O)(=O)N2CCN(S(=O)(=O)c3ccc4c(c3)OCCO4)CC2)cc1F | nt | -7% | nt | nt | nt | nt
O=C(Nc1nnc(C2=COCCO2)o1)c1ccc(S(=O)(=O)N2CCCCC2)cc1 | nt | 79µM* | nt | ? | 22% | 3
